About 21,000 targets were measured; listed, in parts, are those with the largest changes and a random draw of the rest.
Compound: CC1Cc2ccccc2N1C(=O)C1CCCN(C1)C(=O)CCl (mixture of isomers) [TRIM25 ligand 11 (diastereomer mixture)]
Assay: probe-labelled cysteine peptide fold change vs DMSO (competition) (log2 fold change); higher = less target engagement (more negative = stronger competition)
Conditions: THP-1, incubation time: 4 h
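Further: competitive chemoproteomic profiling in live THP-1 cells with an iodoacetamide desthiobiotin (IA-DTB) probe, comparing probe-labelled peptide intensities in compound-treated cells against DMSO-treated controls.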

Chain of UniProt Q9BY12 (Q9BY12 whole entry, looked up): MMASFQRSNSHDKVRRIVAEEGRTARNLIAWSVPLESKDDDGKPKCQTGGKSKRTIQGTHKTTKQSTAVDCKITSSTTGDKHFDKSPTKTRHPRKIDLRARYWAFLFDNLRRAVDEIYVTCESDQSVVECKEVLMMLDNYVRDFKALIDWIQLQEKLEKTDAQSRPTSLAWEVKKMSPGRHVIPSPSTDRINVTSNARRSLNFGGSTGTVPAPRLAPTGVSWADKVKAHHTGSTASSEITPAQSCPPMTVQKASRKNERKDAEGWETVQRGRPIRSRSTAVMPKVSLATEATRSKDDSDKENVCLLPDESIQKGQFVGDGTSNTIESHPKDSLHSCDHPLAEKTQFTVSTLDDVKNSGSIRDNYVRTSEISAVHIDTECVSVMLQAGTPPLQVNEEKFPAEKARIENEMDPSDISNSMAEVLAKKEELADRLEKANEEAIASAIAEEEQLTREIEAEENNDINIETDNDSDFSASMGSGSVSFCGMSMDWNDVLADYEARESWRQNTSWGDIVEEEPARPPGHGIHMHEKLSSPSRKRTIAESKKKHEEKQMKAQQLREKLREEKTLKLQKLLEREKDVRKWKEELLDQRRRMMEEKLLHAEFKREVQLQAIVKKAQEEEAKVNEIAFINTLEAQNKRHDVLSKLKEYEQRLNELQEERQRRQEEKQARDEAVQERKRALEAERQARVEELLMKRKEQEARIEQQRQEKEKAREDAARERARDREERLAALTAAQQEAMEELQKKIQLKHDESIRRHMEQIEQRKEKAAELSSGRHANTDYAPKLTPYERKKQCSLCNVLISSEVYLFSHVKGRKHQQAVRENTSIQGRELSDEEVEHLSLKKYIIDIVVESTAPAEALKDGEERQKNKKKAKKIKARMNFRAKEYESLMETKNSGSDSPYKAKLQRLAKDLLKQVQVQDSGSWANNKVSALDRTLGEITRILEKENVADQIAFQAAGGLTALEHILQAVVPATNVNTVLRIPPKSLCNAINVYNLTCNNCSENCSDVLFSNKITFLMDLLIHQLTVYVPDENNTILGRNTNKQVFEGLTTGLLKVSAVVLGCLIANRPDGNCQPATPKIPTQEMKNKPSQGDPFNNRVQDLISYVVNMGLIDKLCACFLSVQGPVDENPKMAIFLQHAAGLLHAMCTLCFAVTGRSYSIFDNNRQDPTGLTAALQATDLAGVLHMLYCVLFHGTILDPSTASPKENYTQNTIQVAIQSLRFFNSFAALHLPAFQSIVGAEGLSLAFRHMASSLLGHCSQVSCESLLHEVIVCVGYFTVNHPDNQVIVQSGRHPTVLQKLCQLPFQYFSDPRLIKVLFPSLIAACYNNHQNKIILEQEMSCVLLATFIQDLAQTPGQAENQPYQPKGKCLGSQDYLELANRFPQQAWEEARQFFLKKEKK
Chain of UniProt O95248 (O95248 whole entry, looked up): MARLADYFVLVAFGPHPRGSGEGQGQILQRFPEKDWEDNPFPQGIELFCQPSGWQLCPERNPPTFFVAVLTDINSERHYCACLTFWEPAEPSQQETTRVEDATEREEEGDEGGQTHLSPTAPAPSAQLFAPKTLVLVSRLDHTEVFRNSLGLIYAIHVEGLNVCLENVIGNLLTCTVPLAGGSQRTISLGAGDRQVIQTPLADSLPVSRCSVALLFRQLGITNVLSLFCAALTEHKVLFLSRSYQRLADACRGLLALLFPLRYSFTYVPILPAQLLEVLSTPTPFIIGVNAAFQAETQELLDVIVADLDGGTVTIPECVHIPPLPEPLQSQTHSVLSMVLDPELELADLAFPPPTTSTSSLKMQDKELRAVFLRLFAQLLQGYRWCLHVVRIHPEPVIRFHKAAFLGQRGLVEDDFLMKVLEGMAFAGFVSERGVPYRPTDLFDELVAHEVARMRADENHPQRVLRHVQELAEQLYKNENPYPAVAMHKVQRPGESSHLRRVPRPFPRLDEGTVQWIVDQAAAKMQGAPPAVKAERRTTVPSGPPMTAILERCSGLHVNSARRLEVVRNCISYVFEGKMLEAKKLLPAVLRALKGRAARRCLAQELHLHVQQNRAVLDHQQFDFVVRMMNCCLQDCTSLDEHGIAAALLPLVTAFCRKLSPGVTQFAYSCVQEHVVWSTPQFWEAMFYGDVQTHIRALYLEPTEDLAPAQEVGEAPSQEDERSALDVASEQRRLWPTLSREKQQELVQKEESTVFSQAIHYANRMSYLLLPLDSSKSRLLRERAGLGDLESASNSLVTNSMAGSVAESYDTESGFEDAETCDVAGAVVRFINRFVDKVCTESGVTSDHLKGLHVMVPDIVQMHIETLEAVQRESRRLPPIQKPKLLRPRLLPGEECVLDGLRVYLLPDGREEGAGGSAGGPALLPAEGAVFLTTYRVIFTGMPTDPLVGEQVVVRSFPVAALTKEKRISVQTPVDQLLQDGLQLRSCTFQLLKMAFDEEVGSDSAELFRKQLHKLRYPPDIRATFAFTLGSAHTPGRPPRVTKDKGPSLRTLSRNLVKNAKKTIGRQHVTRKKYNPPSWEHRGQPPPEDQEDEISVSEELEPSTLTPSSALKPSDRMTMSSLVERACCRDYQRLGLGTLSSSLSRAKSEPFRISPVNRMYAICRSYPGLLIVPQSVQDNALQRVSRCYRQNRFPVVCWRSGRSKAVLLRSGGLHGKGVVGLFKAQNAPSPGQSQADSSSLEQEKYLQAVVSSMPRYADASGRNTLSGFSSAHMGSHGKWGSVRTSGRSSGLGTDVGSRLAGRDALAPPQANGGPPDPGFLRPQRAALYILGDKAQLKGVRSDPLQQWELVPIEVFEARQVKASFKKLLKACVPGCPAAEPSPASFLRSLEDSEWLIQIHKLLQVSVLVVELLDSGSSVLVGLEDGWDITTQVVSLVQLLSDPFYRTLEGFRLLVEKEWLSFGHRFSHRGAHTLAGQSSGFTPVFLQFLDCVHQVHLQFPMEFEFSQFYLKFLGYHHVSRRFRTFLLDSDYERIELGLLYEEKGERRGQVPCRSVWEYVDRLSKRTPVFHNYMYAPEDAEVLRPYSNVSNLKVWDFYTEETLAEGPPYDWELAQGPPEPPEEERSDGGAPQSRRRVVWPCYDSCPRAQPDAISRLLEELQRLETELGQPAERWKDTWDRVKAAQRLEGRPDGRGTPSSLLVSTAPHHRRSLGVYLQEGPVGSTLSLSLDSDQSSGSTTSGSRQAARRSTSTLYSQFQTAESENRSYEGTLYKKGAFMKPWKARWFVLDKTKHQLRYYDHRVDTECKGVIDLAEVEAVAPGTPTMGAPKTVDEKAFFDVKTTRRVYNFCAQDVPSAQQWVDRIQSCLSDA
Chain of UniProt Q15437 (Q15437 whole entry, looked up): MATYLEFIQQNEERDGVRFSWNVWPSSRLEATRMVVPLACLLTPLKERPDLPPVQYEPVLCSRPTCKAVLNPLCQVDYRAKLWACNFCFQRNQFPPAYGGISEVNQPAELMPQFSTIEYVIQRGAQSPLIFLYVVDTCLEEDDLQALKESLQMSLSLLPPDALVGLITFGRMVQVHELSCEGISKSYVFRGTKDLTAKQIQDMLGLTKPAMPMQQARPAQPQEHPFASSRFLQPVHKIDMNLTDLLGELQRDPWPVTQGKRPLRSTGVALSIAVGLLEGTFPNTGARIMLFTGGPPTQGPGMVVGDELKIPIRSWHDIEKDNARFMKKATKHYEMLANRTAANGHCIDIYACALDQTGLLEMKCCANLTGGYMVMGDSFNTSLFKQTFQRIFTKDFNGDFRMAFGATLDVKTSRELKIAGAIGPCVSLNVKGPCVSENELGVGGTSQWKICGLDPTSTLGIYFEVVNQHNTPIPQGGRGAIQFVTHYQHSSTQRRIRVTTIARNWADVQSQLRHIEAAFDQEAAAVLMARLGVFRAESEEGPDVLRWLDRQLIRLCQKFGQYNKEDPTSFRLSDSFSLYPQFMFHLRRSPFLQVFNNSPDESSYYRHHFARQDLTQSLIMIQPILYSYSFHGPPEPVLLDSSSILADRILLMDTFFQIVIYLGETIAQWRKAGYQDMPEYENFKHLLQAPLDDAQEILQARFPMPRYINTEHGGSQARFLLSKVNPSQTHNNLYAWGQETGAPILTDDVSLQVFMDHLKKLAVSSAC
Chain of UniProt O95197 (O95197 whole entry, looked up): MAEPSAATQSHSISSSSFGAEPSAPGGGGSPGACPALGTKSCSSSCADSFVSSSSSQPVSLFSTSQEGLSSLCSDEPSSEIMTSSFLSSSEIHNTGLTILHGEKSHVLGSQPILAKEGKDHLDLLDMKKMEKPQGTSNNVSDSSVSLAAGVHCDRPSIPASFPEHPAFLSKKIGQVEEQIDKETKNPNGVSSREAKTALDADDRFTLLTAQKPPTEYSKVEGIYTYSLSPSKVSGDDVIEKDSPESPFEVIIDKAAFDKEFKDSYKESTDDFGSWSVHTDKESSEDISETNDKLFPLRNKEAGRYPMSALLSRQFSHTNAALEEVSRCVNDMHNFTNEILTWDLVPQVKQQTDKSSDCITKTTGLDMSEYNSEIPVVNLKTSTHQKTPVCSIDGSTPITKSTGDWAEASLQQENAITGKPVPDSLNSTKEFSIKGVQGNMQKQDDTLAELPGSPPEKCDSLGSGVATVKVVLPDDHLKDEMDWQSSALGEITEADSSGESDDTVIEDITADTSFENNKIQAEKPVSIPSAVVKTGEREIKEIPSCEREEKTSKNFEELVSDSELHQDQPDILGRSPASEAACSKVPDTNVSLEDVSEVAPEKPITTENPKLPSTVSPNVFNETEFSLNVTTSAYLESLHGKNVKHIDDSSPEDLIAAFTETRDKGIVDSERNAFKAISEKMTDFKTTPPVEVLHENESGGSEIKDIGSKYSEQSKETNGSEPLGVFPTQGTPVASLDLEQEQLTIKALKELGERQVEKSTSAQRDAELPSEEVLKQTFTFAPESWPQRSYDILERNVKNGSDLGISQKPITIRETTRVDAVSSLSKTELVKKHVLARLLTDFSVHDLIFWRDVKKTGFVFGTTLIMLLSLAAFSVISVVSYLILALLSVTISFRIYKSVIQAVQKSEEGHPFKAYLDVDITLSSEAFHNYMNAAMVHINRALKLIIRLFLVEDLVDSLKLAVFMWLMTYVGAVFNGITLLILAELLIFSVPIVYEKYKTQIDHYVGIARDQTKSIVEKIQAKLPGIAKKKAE

| Target | probe-labelled cysteine peptide fold change (10 µM) | probe-labelled cysteine peptide fold change (50 µM) |
| --- | --- | --- |
| SCP2_P22307_115_QLIQGGVAECVLALGFEK (UniProt P22307) | -2.21 | -2.14 |
| SEC63_Q9UGP8_490_EQSICAAEEQPAEDGQGETNK (UniProt Q9UGP8) | 0.0683 | -0.228 |
| SBF1_O95248_987_SCTFQLLK (UniProt O95248) | -0.0361 | 0.064 |
| RTN3_O95197-3_42_SCSSSCAVHDLIFWR (UniProt O95197) | -0.124 | -0.737 |
| SEPT9_Q9UHD8_531_WGTIEVENTTHCEFAYLR (UniProt Q9UHD8) | 0.0123 | -0.0856 |
| SETDB1_Q15047_1207_QFYDGEESCYIIDAK (UniProt Q15047) | -0.0777 | -0.0706 |
| SEC62_Q99442_55_AVDCLLDSK (UniProt Q99442) | -0.122 | -0.249 |
| SIGIRR_Q6IA17_174_LYDAYVSYSDCPEDR (UniProt Q6IA17) | 0.24 | -0.151 |
| SNX27_Q96L92_432+434_TCEGYNEIIFPHCACDSR (UniProt Q96L92) | 0.835 | 0.695 |
| SEC24C_P53992_493_RVDAYDRPELSLGSYEFLATVDYCK (UniProt P53992) | -0.123 | 0.0859 |
| RPS2_P15880_222_KLLMMAGIDDCYTSAR (UniProt P15880) | -0.59 | -0.607 |
| SEC13_P55735_77_GHEGPVWQVAWAHPMYGNILASCSYDR (UniProt P55735) | -0.107 | -0.123 |
| SMYD3_Q9H7B4_263_DQYCFECDCFR (UniProt Q9H7B4) | -0.0567 | 0.116 |
| SCAPER_Q9BY12_336_DSLHSCDHPLAEK (UniProt Q9BY12) | -0.0351 | -0.308 |
| RRM1_P23921_218_WFTHASPTLFNAGTNRPQLSSCFLLSMKDDSIEGIYDTLK (UniProt P23921) | 0.111 | 0.0345 |
| SRGAP2_O75044_486_TDCSLAR (UniProt O75044) | -0.0891 | -0.197 |
| SLC2A9_Q9NRM0_36_ALLECDHLR (UniProt Q9NRM0) | -0.0472 | -0.18 |
| SORD_Q00796_179_VLVCGAGPIGMVTLLVAK (UniProt Q00796) | -0.904 | -0.915 |
| RSPRY1_Q96DX4_190_LTEILNLNGEVACQDSSHPAK (UniProt Q96DX4) | -0.258 | -0.129 |
| SNRNP200_O75643_576_RLATYGITVAELTGDHQLCK (UniProt O75643) | -0.0593 | 0.102 |
| SEC23B_Q15437_40_MVVPLACLLTPLK (UniProt Q15437) | -0.0615 | -0.0659 |
| SPATA5_Q8NB90_459_HPSIIFIDELDALCPK (UniProt Q8NB90) | -0.0102 | -0.321 |
| RPP40_O75818_235_DLQCPVLQSSELEGTPEVSCR (UniProt O75818) | 0.892 | 0.729 |
| SLC1A5_Q15758_467_SCTVLNVEGDALGAGLLQNYVDR (UniProt Q15758) | -0.0169 | 0.588 |

Source: the supplement of paper PMC12067093, “Discovery and optimisation of a covalent ligand for TRIM25 and its application to targeted protein ubiquitination” (Chemical Science, 2025)
